Screens: PubChem BioAssay, National Center for Advancing Translational Sciences (NCATS)
A selection: hits, their analogues and other compounds. The true share with any hit is near 3%.
SNCA viab count – reduces viability of HEK-293 SNCA reporter cells; HEK-293-SNCA-luc viability, GF-AFC fluorescence, 24 h; Potency, µM (series often up to 57.1 µM), hits mostly cytotoxic; 0.12% of 150,000 active; AID 1671193; note: nearly all actives have a fitted effect of over 30% in size
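HEK-293-SNCA-luc cells (1500/well) plated 24 h, then exposed 24 h to a dilution series; GF-AFC added 30 min at 37C, fluorescence 405/540 nm; normalised to medium-only and DMSO wells, Hill fit.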
IP6K1 inh – inhibitors of human IP6K1. Q92551. IP6K1 kinase, ADP-Glo luminescence, 2 h; active compounds read low. activity change, % (series mostly up to about 58 µM). 0.81% of 140,000 active. AID 1645851; in the data active = activity change below about -25%
Target sequence (Q92551 whole entry, looked up): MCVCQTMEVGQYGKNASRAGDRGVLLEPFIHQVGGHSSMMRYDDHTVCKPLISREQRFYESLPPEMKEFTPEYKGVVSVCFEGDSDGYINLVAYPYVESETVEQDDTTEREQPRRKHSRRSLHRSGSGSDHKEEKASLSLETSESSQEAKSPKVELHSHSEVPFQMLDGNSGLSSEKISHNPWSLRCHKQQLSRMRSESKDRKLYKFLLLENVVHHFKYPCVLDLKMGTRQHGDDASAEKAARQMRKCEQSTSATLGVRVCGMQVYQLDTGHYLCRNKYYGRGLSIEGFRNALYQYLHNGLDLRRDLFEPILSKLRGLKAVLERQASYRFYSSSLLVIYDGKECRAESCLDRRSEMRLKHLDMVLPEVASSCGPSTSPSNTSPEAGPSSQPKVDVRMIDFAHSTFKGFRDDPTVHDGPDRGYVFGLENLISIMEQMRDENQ
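ADP-Glo luminescence measures ADP made by human IP6K1 during a 2 h RT reaction with ATP/IP6 (mix at 1.3 mM/130 uM); top library doses 57.5 and 19.1 uM final.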
SNCA expr inhib – SNCA gene expression inhibition | 0.17% of 140,000 active | HEK-293 SNCA-luciferase knock-in, luminescence, 24 h | Potency, µM (titrated, usually from 57.2 µM), hits mostly inhibitors | AID 1671194; note: nearly all actives have a fitted effect of over 45% in size
KDM5B inhibitor – KDM5B demethylase inhibition | Q9UGL1 | 2.6% of 220,000 active | KDM5B demethylase, FDH-coupled NADH fluorescence (FDH is formaldehyde dehydrogenase) | AID 1347165 | Potency, µM (top dose mostly 57.7 µM), most hits filed as inhibitors; note: nearly all actives have a fitted effect of over 70% in size
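qHTS format, multiple compound concentrations. Buffer 50 mM HEPES pH 7.5/0.01% Tween-20; 200 nM KDM5BΔAP final; 10 min compound preincubation; substrate-mix levels 12.5 µM peptide, 25 µM α-KG, 0.25 mM NAD⁺; 30 min RT; ΔRFU.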
Each line names hits and unclear results; the compound was inactive in the other large screens. Unless noted, calls come from the whole dose curve; as a rule, active = well fitted curve in the direction sought with a large enough effect; inconclusive = small, poorly fitted or top-dose-only effect, or another doubt; inactive = no such curve, though single readings can be large; an effect the other way counts as inactive or inconclusive.

CCc1cccc(NC(=O)N2CCc3nc4cc(-c5ccc(OC)cc5)[nH]n4c(=O)c3C2)c1	SNCA expr inhib inconclusive, KDM5B inhibitor inconclusive
CCCc1noc(-c2ccn3c(CNC(=O)Cc4ccccc4OC)nnc3c2)n1	KDM5B inhibitor 17.8µM
COCc1nc2nc(-c3ccccc3)c(-c3ccnc(OC)c3)cc2n1C	none
COCCOc1cc(-c2noc([C@@H]3CCCN3C3CCN(C(C)=O)CC3)n2)ccn1	none
COCC1CN(C)CC12CCN(Cc1cc(C)nn1C)CC2 (stereo not given)	none
O=C(NCCc1ccc(Cl)cc1)c1nc(-c2ccsc2)c2ccccn12	KDM5B inhibitor 22µM
COc1ccc(C(=O)N2CCCN(c3nnc4ccccn34)CC2)cc1F	SNCA viab count inconclusive, KDM5B inhibitor 25µM
COc1ccc(-c2ocnc2C(=O)Nc2c(C)cc(C)cc2C)cc1	none (no result: SNCA viab count, IP6K1 inh, SNCA expr inhib)
COc1ccc(CNC(=O)C2CCCN(Cc3cccc(-c4ccsc4)c3)C2)cc1 (stereo not given)	none (no result: SNCA viab count, SNCA expr inhib, KDM5B inhibitor)
Cc1ccc(-c2nc(-c3nnn4c3COC(c3ccccc3Cl)C4)no2)cc1 (stereo not given)	KDM5B inhibitor inconclusive
COc1ccc(-c2cc(-c3cccc(NC(C)=O)c3)cn3cncc23)cc1	KDM5B inhibitor 8.9µM
COCCC1(NC(=O)C(C)c2ccccc2)CCN(S(C)(=O)=O)CC1 (stereo not given)	SNCA viab count 20µM
CCn1ncc(NC(=O)Cn2ncc3cc(-c4ccc(N(C)C)cc4)ccc32)n1	KDM5B inhibitor 14µM
Cc1ccc(-c2noc([C@@H]3C[C@H](NS(=O)(=O)c4ccc(Cl)cc4)CN3C)n2)cc1	KDM5B inhibitor inconclusive
COC(=O)c1c(NC(C)=O)c2cc(NC3CCCCC3)cnc2n1CC1CCCO1 (stereo not given)	KDM5B inhibitor inconclusive
Cc1ccc(-c2nnc([C@H]3CCN(c4nccc(C(F)(F)F)n4)C3)o2)cc1	KDM5B inhibitor 20µM
Cc1cccc(NC(=O)N(C)C(c2ccc(Cl)cc2)c2nccn2C)c1 (stereo not given)	none (no result: SNCA viab count, IP6K1 inh, SNCA expr inhib)
Cc1noc(C)c1-c1cc(-c2cccc(F)c2)cn2cncc12	KDM5B inhibitor inconclusive
CC(C)CN[C@H]1CO[C@H]2[C@@H]1OC[C@@H]2Nc1nccc(-c2cccs2)n1	KDM5B inhibitor 32µM
Cc1cc(C)c(CNC(=O)c2cc(-c3ccnn3C)cc3c2OCCN3C(C)C)c(=O)[nH]1	KDM5B inhibitor 35µM
CCOCC(=O)N1CCc2nc3cc(-c4ccc(OC)cc4)[nH]n3c(=O)c2C1	SNCA expr inhib inconclusive, KDM5B inhibitor 25.1µM
COc1ccc(-c2ccnc3nc(Cc4ccc(F)cc4)nn23)cc1	none
O=C(NC1CC1)C1CCCN(c2nccc(Nc3ccccc3F)n2)C1 (stereo not given)	none (no result: KDM5B inhibitor)
COc1ccc(-c2ccc3nnc(CNC(=O)c4ccccc4Cl)n3n2)cc1	KDM5B inhibitor 28.2µM
COc1cc2cc(CN3CCC[C@@H]3CO)c(-c3cccc(Cl)c3)nc2cc1OC	KDM5B inhibitor 25.1µM
CC(=O)Nc1cccc(-c2cnc3n[nH]c(-c4sccc4C)c3n2)c1	SNCA viab count inconclusive
CCCC(C)NC(=O)Nc1cc(C(=O)NC2CC2)ccc1C (stereo not given)	none (no result: SNCA viab count, IP6K1 inh, SNCA expr inhib)
CCN(C(=O)Cn1cccc1-c1nc(-c2ccccc2)no1)c1cccc(C)c1	KDM5B inhibitor inconclusive
O=[S+]1([O-])NC2(CCN(CC3CCOCC3)CC2)COc2ccccc21	KDM5B inhibitor 79.4µM
Cc1ccc(C(=O)N2CCN(c3nnc4cccc(C)n34)CC2)cc1C	KDM5B inhibitor 25.1µM
COc1cccc(-c2nc(NCc3cccnc3)ncc2C(=O)O)c1	KDM5B inhibitor inconclusive
C=CCNc1oc(/C=C/c2cc(OC)c(OC)c(OC)c2)nc1C#N	none (no result: SNCA viab count, IP6K1 inh, SNCA expr inhib)
CC(C)C(=O)NC(=S)Nc1ccc(NC(=O)c2cccc(Cl)c2)cc1	none (no result: SNCA viab count, IP6K1 inh, SNCA expr inhib)
O=C(Cc1ccccc1)N1CCC(Oc2cnc3c(ccn3-c3cncnc3)c2)CC1	SNCA viab count inconclusive, SNCA expr inhib inconclusive
CN1CCC(N2CCN([C@@H]3C[C@H]4C[C@@H](c5ccccc5)OC[C@@]4(C)C3)CC2)CC1	none (no result: SNCA viab count, SNCA expr inhib, KDM5B inhibitor)
COCC(=O)N[C@H]1CO[C@H]2[C@@H]1OC[C@@H]2Nc1nccc(-c2ccc(OC)cc2)n1	KDM5B inhibitor 35µM
O=C(c1ccccc1)N1CCC2(C1)C(=O)Nc1ccccc12 (stereo not given)	none
Clc1ccc(Oc2cccc(CN3CCN(C4CCNC4)CC3)c2)cc1 (stereo not given)	KDM5B inhibitor 16µM
COc1ccc(CN2CCOC(c3cccnc3)C2)cc1Cn1cccn1 (stereo not given)	none
COc1ccc(N2CCN(c3nc(C(=O)NCc4ccccc4C)cs3)CC2)cc1	none
O=C(CC1CC1)N1CCC(Oc2cnc3c(ccn3-c3cncnc3)c2)CC1	none
O=C(c1ccc(-c2ccc(N3CCSCC3)nc2)cc1)N1CCCCC1	KDM5B inhibitor 28µM
CCCCNC(=O)Cc1csc2nc(C)c(-c3cc(C)n(-c4cccc(C)c4C)n3)c(=O)n12	SNCA viab count inconclusive, KDM5B inhibitor 28µM
O=C1NCCCCCCN(Cc2cccc(OC(F)(F)F)c2)[C@H]2CCC[C@@H]12	KDM5B inhibitor 5.62µM
Cc1cc(C(=O)N2CCCCC2)c2c(C3CCNC3)noc2n1 (stereo not given)	KDM5B inhibitor 89µM
COC[C@@H]1CN(C(=O)c2cccc3[nH]ccc23)C[C@H]1c1nc(C)no1	KDM5B inhibitor 20µM
COc1ccc2cc(C(=O)N3CC4CC(C3)[C@H]3CCCC(=O)N3C4)[nH]c2c1 (stereo not given in full)	none
Cc1cc(CNC(=O)c2cc(-c3ccccc3F)cc3c2OCCN3C)no1	SNCA expr inhib inconclusive, KDM5B inhibitor 32µM
Cc1cn2nc(C(=O)Nc3ccc(OC(F)(F)F)cc3)cc2c(N2CCSCC2)n1	KDM5B inhibitor 25µM
COc1ccc(CC(=O)N2CCN(C(=O)c3cccc(-c4ccccc4OC)c3)CC2)cc1	none (no result: KDM5B inhibitor)
CC1=C[C@@H](CNC(=O)c2ccccc2)[C@H](C(C)C)C[C@H]1CC(=O)N1CCN(C)CC1	none
Cc1cccc(C)c1-c1nc(C(=O)NCc2cccnc2)n2ccccc12	KDM5B inhibitor 25µM
O=C(O)c1ccc(/C=C/C(=O)c2cccc(N3CCOCC3)c2)cc1	none (no result: SNCA viab count, IP6K1 inh, SNCA expr inhib)
COCC(=O)NC1CCN(c2nccc(Nc3ccccc3F)n2)CC1	none (no result: KDM5B inhibitor)
O=C1NCCCCCN(Cc2ccc(F)cc2F)[C@H]2CCC[C@@H]12	KDM5B inhibitor inconclusive
CS(=O)(=O)N1CCc2ccc(C(=O)NCCN3CCc4ccccc4C3)cc21	KDM5B inhibitor 28µM
Cc1noc(-c2ccn3c(CNC(=O)c4ccncc4)nnc3c2)n1	none
CC(CCc1ccccc1)NC(=O)c1ccc2nccn2c1 (stereo not given)	KDM5B inhibitor 35µM
Cc1nc(-c2ccc(OC3CCN(C(=O)CCc4nc5ccccc5[nH]4)C3)cc2)no1 (stereo not given)	none
CCOCCNC(=O)c1c(C)noc1-c1ccc(OC)cc1	none
O=C(c1ccc(-c2ncc3cnc(-c4ccccc4)cn23)cc1)N1CCc2cccnc21	SNCA viab count inconclusive, SNCA expr inhib inconclusive, KDM5B inhibitor 32µM
CS[C@H]1SC[C@@H]2C(=O)N(C)[C@H](C(C)C)C(=O)OC[C@H](NC(=O)c3cnc4ccccc4n3)C(=O)N[C@H](C)C(=O)N(C)[C@@H]1C(=O)N(C)[C@H](C(C)C)C(=O)OC[C@H](NC(=O)c1cnc3ccccc3n1)C(=O)N[C@H](C)C(=O)N2C	SNCA viab count 0.019µM, SNCA expr inhib 0.0061µM (no result: IP6K1 inh, KDM5B inhibitor)
